# Results taken from ChEMBL document CHEMBL3988442, “University of Dundee, Small-Polar-MMV Screening Library” (2021).
# The whole screen tested about 69,000 compounds, of which about 1,000 (1.4%) showed an effect of 50% or more. This excerpt belongs to a sample that is enriched for strong results.
# Tested on: Leishmania donovani
# Test: Leishmania intramacrophage assay
# Format: functional, organism-based
# Parameters: scale not given: in the data most compounds retested in dose-response had high values
smiles,measurement,setting,value
COc1ccc(CN2C[C@@H]3CC[C@H](C2)N(Cc2snnc2C)C3)cc1,Percent Effect,"30.3 µM, […]",-20.42%
CN(C)S(=O)(=O)NCC1(c2ccccc2Br)CC1,Percent Effect,"30.3 µM, […]",-4.461%
CS(=O)(=O)NCC1(c2ccccc2Br)CC1,Percent Effect,"30.3 µM, […]",-0.01271%
NS(=O)(=O)NCC1(c2ccccc2Br)CC1,Percent Effect,"30.3 µM, […]",94.29%
CC(C)(O)c1cc(CC2(NCc3ccccc3Cl)COC2)no1,Percent Effect,"30.3 µM, […]",25.25%
Cc1ccc(C(C)NCc2cn(CCC(N)=O)c3ccccc23)cc1C (stereo not drawn),Percent Effect,"30.3 µM, […]",88.97%
CC(C)n1cnnc1CCNCc1cn(CCC(N)=O)c2ccccc12,Percent Effect,"30.3 µM, […]",32.43%
CC(NCc1cn(CCC(N)=O)c2ccccc12)c1nncn1C (stereo not drawn),Percent Effect,"30.3 µM, […]",-7.777%
O=C(Cn1c(=O)nc2n1C(=O)N(c1ccccc1)C2)NC1CCCCC1,Percent Effect,"30.3 µM, […]",-29.26%
COc1ccccc1CN1C(=O)O[C@@H]2CN(Cc3cccc(C)n3)C[C@@H]21,Percent Effect,"30.3 µM, […]",-18.87%
CC(C)c1nnc2n1CC(CNCc1nc3ccccc3s1)CC2 (stereo not drawn),Percent Effect,"30.3 µM, […]",-6.919%
O=C(Nc1c(N2CCCC2)cccc1N1CCCC1)c1ccccn1,Percent Effect,"30.3 µM, […]",56.83%
O=C(Nc1c(N2CCCC2)cccc1N1CCCC1)c1cnsn1,Percent Effect,"30.3 µM, […]",-91.54%
O=C(Nc1c(N2CCCC2)cccc1N1CCCC1)c1cnccn1,Percent Effect,"30.3 µM, […]",2.563%
N#Cc1ccccc1CN1C[C@@H]2CC[C@H](C1)N(CC1CC1)C2=O,Percent Effect,"30 µM, 30.03 µM",6.562%
COc1ccc(CNC(=O)CCc2c(C)noc2C)cc1F,Percent Effect,"30.3 µM, […]",14.24%
c1ccc(Cc2nc(CNC3CCC4(CCNCC4)CC3)no2)cc1,Percent Effect,"30.3 µM, […]",-22.96%
CCOC(=O)N1CCN(C(=O)C2CC(=O)N(c3ccccc3Br)C2)CC1 (stereo not drawn),Percent Effect,"30.3 µM, […]",15.14%
Cc1ccccc1NCc1nc2n(n1)CCCCC2,Percent Effect,"30.3 µM, […]",-2.813%
Cc1ccc(Cl)cc1NCc1nc2n(n1)CCCCC2,Percent Effect,"30.3 µM, […]",5.268%
Cc1c(Cl)cccc1NCc1nc2n(n1)CCCCC2,Percent Effect,"30.3 µM, […]",55.49%
Cl.Cl.O=C(NCc1cncc2c1CCN(Cc1cccc(F)c1)C2)C1CC1,Percent Effect,"30 µM, 30.03 µM",-3.8%
CC(NC(=O)NCCn1ccnc1)c1nncn1C (stereo not drawn),Percent Effect,"30.3 µM, […]",-59.34%
CCc1nc(NC(=O)NCCc2scnc2C)nn1C,Percent Effect,"30.3 µM, […]",-19.54%
CC1CCCN(Cc2csc(-c3ncccn3)n2)CC1 (stereo not drawn),Percent Effect,"30 µM, 30.03 µM",43.73%
CCCC1CCCN(Cc2csc(-c3ncccn3)n2)CC1 (stereo not drawn),Percent Effect,30 µM,77.24%
CCCC1CCCN(Cc2csc(-c3cnn(C)c3)n2)CC1 (stereo not drawn),Percent Effect,"30 µM, 30.03 µM",-20.44%
O=C1NC(c2cccnc2)=NC12CCN(CCCc1ccccc1)CC2,Percent Effect,"30.3 µM, […]",-4.495%
CC1=NC2(CCN(CC(C)c3ccccc3)CC2)C(=O)N1 (stereo not drawn),Percent Effect,"30.3 µM, […]",10.6%
CC(CN1CCC2(CC1)N=C(c1cccnc1)NC2=O)c1ccccc1 (stereo not drawn),Percent Effect,"30.3 µM, […]",100.2%
Cc1nc(CN2CCCC(CCc3ccc(F)cc3F)C2)c[nH]1 (stereo not drawn),Percent Effect,"30 µM, 30.03 µM",30.76%
Cc1nc(CN2CCCC(CCc3ccc(F)c(F)c3)C2)c[nH]1 (stereo not drawn),Percent Effect,"30.3 µM, […]",65.39%
Cc1nc(CN2CCCC(CCc3c(F)cccc3F)C2)c[nH]1 (stereo not drawn),Percent Effect,"30 µM, 30.03 µM",47.92%
COCC1CN(C(=O)Nc2cc(-n3cccc3)ccc2F)CCO1 (stereo not drawn),Percent Effect,"30.3 µM, […]",7.734%
CNC(=O)CN1CCOC(c2cccc(N)n2)C1 (stereo not drawn),Percent Effect,"30.3 µM, […]",18.21%
CN(Cc1nnc(C2CC2)n1C)C1CCN(Cc2nccn2C)C1 (stereo not drawn),Percent Effect,30 µM,20.02%
O=C(NCCc1nncn1C1CC1)C1(Cc2ccccc2)CCC1,Percent Effect,"30.3 µM, […]",8.956%
CN(C)CCN(Cc1ccccn1)Cc1ccnn1C1CCCCO1.O=C(O)CC(O)(CC(=O)O)C(=O)O (stereo not drawn),Percent Effect,"30.3 µM, […]",29.57%
Cc1sc2nc(CCN)nc(N(C)CCCC3CCCO3)c2c1C (stereo not drawn),Percent Effect,"30.3 µM, […]",63.54%
CC(=O)N1CCc2c(nc(N(C)C)nc2N(C)CCCC2CCCO2)C1 (stereo not drawn),Percent Effect,"30.3 µM, […]",-1.539%
CCCSc1nn(CCN(C)C)c2nc3sc(C)c(CC)c3c(=O)n12,Percent Effect,"30.3 µM, […]",45.45%
COCCN(CC1CC1)c1nc(CCN)nc2sc(C)c(C)c12,Percent Effect,"30.3 µM, […]",77.93%
Cc1sc2nc(CCN)nc(N(CCN(C)C)CC3CCCO3)c2c1C (stereo not drawn),Percent Effect,"30.3 µM, […]",38.72%
CCN(CCN(C)C)c1nc(CCN)nc2sc(C)c(C)c12,Percent Effect,"30.3 µM, […]",54.95%
Cc1nn(C2CCS(=O)(=O)C2)c(O)c1Cc1ccccc1 (stereo not drawn),Percent Effect,"30.3 µM, […]",20.59%
Cc1csc(CN(CC2CCCO2)C(=O)c2ccc(C)nc2C)n1 (stereo not drawn),Percent Effect,"30.3 µM, […]",-39.1%
Cc1cc(=O)n(C)cc1NC(=O)Cc1cccc(Cl)c1,Percent Effect,"30.3 µM, […]",-5.155%
CCOCC1CN(CC2CC2)Cc2nn(CC3CC3)cc21.O=C(O)C(F)(F)F (stereo not drawn),Percent Effect,"30.3 µM, […]",-3.875%
CNC(=O)c1ccc(C2CN(C(=O)c3cnn(C)c3)CCO2)nc1 (stereo not drawn),Percent Effect,"30.3 µM, […]",4.595%
CN(C)CCO[C@@H]1CC[C@H]2[C@H]1OCCN2C(=O)COc1ccccc1.O=C(O)C(F)(F)F,Percent Effect,"30 µM, 30.03 µM",28.35%
NS(=O)(=O)c1ccc(N2CCN(CCCc3cn[nH]c3)CC2)cc1,Percent Effect,"30.3 µM, […]",-5.312%
COc1ccc(S(=O)(=O)N2CCC[C@@H]3CN(C(=O)C4CC4)C[C@@H]32)cc1F,Percent Effect,"30.3 µM, […]",-21.4%
COc1cc(C(C)=O)ccc1OCCNCc1ccco1.Cl,Percent Effect,"30.3 µM, […]",31.62%
COc1cc(CNCc2ccco2)ccc1OCCO.Cl,Percent Effect,"30.3 µM, […]",36%
CCCc1ccc(OCCNCc2ccco2)c(OC)c1.Cl,Percent Effect,"30.3 µM, […]",65.86%
Cc1noc(CN(Cc2cccc(C#N)c2)Cc2ccco2)n1,Percent Effect,"30.3 µM, […]",-9.737%
O=C(c1cnccn1)N1CCN2C[C@H](OCC3CC3)C[C@H]2C1,Percent Effect,"30.3 µM, […]",-6.525%
Cc1cccc(Cc2cc(C)nc(C3CCCNC3)c2)c1 (stereo not drawn),Percent Effect,"30.3 µM, […]",59.44%
Cc1cc(Cc2cccc(C(F)(F)F)c2)cc(C2CCCNC2)n1 (stereo not drawn),Percent Effect,"30.3 µM, […]",91.42%
Cc1cc(Cc2ccccc2C)cc(C2CCCNC2)n1 (stereo not drawn),Percent Effect,"30.3 µM, […]",39.73%
Cc1cc(Cc2ccccc2F)cc(C2CCCNC2)n1 (stereo not drawn),Percent Effect,"30.3 µM, […]",9.469%
Cc1cc(Cc2ccccc2)cc(C2CCCNC2)n1 (stereo not drawn),Percent Effect,"30.3 µM, […]",19.14%
Cc1cc(Cc2ccc(F)cc2)cc(C2CCCNC2)n1 (stereo not drawn),Percent Effect,"30.3 µM, […]",22.51%
CC(O)CCN(C)C(=O)Nc1ccc(Br)cc1 (stereo not drawn),Percent Effect,"30.3 µM, […]",-0.06572%
Cc1ccc(CNC(=O)CN2CCCC(Cn3cncn3)C2)cc1 (stereo not drawn),Percent Effect,30 µM,15.14%
Nc1nc(N2CCCCCC2)ncc1C(=O)NCc1ccc(F)c(Cl)c1,Percent Effect,"30.3 µM, […]",1.039%
CC(CO)CSc1ncnc2[nH]ncc12 (stereo not drawn),Percent Effect,"30.3 µM, […]",-17.01%
O=C(O)C(F)(F)F.O=C(O)C(F)(F)F.O=C1COC2(CCN(Cc3cccnc3)CC2)CN1,Percent Effect,"30.3 µM, […]",22.41%
CC(C)Nc1nc2c(c(NC3CC3)n1)CCN(C(=O)C1CCOC1)CC2 (stereo not drawn),Percent Effect,"30.3 µM, […]",26.08%
CC(C)Nc1nc2c(c(NC3CC3)n1)CCN(C1CCOCC1)CC2,Percent Effect,"30.3 µM, […]",70.3%
Cc1nc2c(c(NC(C)C)n1)CCN(C1CCOCC1)CC2.O=C(O)C(F)(F)F,Percent Effect,"30.3 µM, […]",14.91%
CC(C)N(CCO)C(=O)C1CCC(=O)N(CCc2cccc(F)c2)C1 (stereo not drawn),Percent Effect,"30.3 µM, […]",21.22%
OCC1(Cc2ccc(Cl)cc2)CCN(Cc2cccnc2)CC1,Percent Effect,"30.3 µM, […]",13.26%
Cc1n[nH]c(C)c1NC(=O)Nc1cccnc1N1CCCC1,Percent Effect,"30.3 µM, […]",-22.16%
CSc1ccc2cc(CN(C)CCO)c(=O)[nH]c2c1,Percent Effect,"30.3 µM, […]",10.15%
CC(CCN1CCC(n2cc(CCO)nn2)CC1)c1ccccc1 (stereo not drawn),Percent Effect,"30.3 µM, […]",17.91%
COCc1cn(C2CCN(CCC(C)c3ccccc3)CC2)nn1 (stereo not drawn),Percent Effect,"30.3 µM, […]",15.55%
CNCc1cn(C2CCN(CCC(C)c3ccccc3)CC2)nn1 (stereo not drawn),Percent Effect,"30.3 µM, […]",69.72%
Cc1noc(C)c1CCCNC(=O)C1CCCN(C(=O)C2CC2)C1 (stereo not drawn),Percent Effect,"30.3 µM, […]",17.01%
CCSc1cc(C(=O)NCCNC(=O)Cc2ccccc2)ccn1,Percent Effect,"30.3 µM, […]",42.53%
CCSc1cc(C(=O)NCc2ccc(C(=O)NC)cc2)ccn1,Percent Effect,"30.3 µM, […]",-0.2287%
CCSc1cc(C(=O)NCc2ccccc2O)ccn1,Percent Effect,"30 µM, 30.03 µM",52.62%
CNCC(=O)N[C@H]1CN(c2nc(C)c3c(n2)CCCC3)C[C@@H]1C1CC1,Percent Effect,"30.3 µM, […]",61.72%
CNc1nc(N2C[C@H](NC(=O)CCOC)[C@@H](C3CC3)C2)nc2c1CCC2,Percent Effect,"30.3 µM, […]",20.37%
COCCC(=O)N[C@H]1CN(c2nc(C)c3c(n2)CCCC3)C[C@@H]1C1CC1,Percent Effect,"30.3 µM, […]",-3.355%
Cc1ccc(CN(C)C(=O)c2cnsn2)cc1,Percent Effect,"30.3 µM, […]",19.42%
CCn1nc(CC(C)C)cc1C(=O)N1CC(c2ccncc2)C1,Percent Effect,"30.3 µM, […]",24.78%
CCOCC(=O)NCCc1nc(C)cc(C(F)(F)F)n1,Percent Effect,"30.3 µM, […]",-29.08%
CCC(C(=O)NCCc1nc(C)cc(C(F)(F)F)n1)n1cccn1 (stereo not drawn),Percent Effect,"30.3 µM, […]",69.8%
CCC(C(=O)NCc1nc(C)cc(C(F)(F)F)n1)n1cccn1 (stereo not drawn),Percent Effect,"30.3 µM, […]",13.87%
O=C(CC1NC(N2CCc3ccccc3C2)=NC1=O)Nc1ccccc1 (stereo not drawn),Percent Effect,"30.3 µM, […]",4.892%
COCCC(=O)N1CCN(CC(C)C)c2nc(C)ccc2C1.O=C(O)C(F)(F)F,Percent Effect,"30.3 µM, […]",8.451%
CC1(NC(=O)Cc2cccs2)CCS(=O)(=O)C1 (stereo not drawn),Percent Effect,"30.3 µM, […]",19.51%
CC(C)CCn1nc2ccc(S(=O)(=O)N3CCOCC3)cn2c1=O,Percent Effect,"30.3 µM, […]",-38.47%
CC(C)Cn1nc2ccc(S(=O)(=O)N3CCC(C)CC3)cn2c1=O,Percent Effect,"30.3 µM, […]",58.76%
CCn1nc2ccc(S(=O)(=O)N3CCSCC3)cn2c1=O,Percent Effect,"30.3 µM, […]",8.958%
CCN(C)S(=O)(=O)N(Cc1cscn1)c1ccccc1,Percent Effect,"30.3 µM, […]",-18.14%
Cc1nc(C2CCCN2CCCS(N)(=O)=O)no1 (stereo not drawn),Percent Effect,30 µM,6.42%
Cc1ccc(-c2cc(C(=O)NCCCc3csc(N)n3)[nH]n2)s1,Percent Effect,"30.3 µM, […]",19.81%
Cn1cccc1-c1cc(C(=O)NCCCc2csc(N)n2)[nH]n1,Percent Effect,"30.3 µM, […]",54.27%
Cc1ccc(-c2cc(C(=O)NCCCc3csc(N)n3)[nH]n2)o1,Percent Effect,"30.3 µM, […]",-46.01%
Cc1ccc(N2CC[C@@H]3O[C@@H](COCc4cccnc4)CC[C@@H]32)nn1.O=C(O)C(F)(F)F.O=C(O)C(F)(F)F,Percent Effect,"30.3 µM, […]",-9.892%
CCN1CC2(CCNCC2)COc2ccccc2S1(=O)=O.O=C(O)C(F)(F)F,Percent Effect,"30 µM, 30.03 µM",13.53%
